Assay results as given in PubChem BioAssay AID463229 (Broad Institute, 2010).
About 2,100 (91%) of roughly 2,300 compounds were called active.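 The calls were made as follows: active = compounds raising the signal whose fitted half-maximal concentration is at or below their top tested dose (cut at about 25 µM in these data); inconclusive = flat fit at 30 to 70% activity, or a poor fit; inactive = the rest.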 The set was probably picked from earlier hits. The list is a sample of the results. Results with a measured potency or affinity are listed apart.

Assay: ATP level change in INS-1E without cytokines, dose response, counter-screen for beta-cell apoptosis protection project, INS-1E rat cells, ATP luminescence, cherry pick (AID 463229)
Settings: INS-1E rat beta cells, no cytokines, CellTiter-Glo ATP, 48 h; series mostly up to 26 µM

Q: For `COc1ccc(C2=Nn3c(nnc3-c3ccccc3Cl)SC2)cc1OC1CCCC1`, which outcome is on record?
A: The outcome was “inactive”.

Q: With `CCn1c(SCC(=O)Nc2ccc(OC)cc2)nc2nc3c(cc2c1=O)CCCC3` as the compound, how does the outcome read?
A: The outcome was “inactive”.

Q: For `Cc1cccnc1CCNCc1c(C(=O)N2C[C@@H](C)O[C@@H](C)C2)nc2ccc(Cl)cn12`, which outcome is on record?
A: Its outcome is “inactive”.

Q: Which outcome does the source give for `Cc1ccccc1Oc1nc(-c2ccccn2)nc2ccccc12` here?
A: The outcome was “inactive”.

Q: Which outcome does the source give for `COc1cc2c(cc1OC)C(NC(=O)C(F)(F)F)CNC2=O` (configuration not stated) here?
A: Its outcome is “inactive”.

Q: Which outcome does the source give for `Cc1cccc(C2(c3cccc(C)c3)OC(=O)c3ccccc32)c1` here?
A: Its outcome is “inactive”.

Q: For `O=C(CN1C(=O)c2ccccc2S1(=O)=O)c1ccc(F)cc1`, which outcome is on record?
A: Its outcome is “inactive”.

Q: With `O=c1c2c3c(sc2n(CCN2CCCCC2)c(=O)n1Cc1ccco1)CCCCC3` as the compound, how does the outcome read?
A: Its outcome is “inactive”.

Q: Which outcome does the source give for `CCCCn1cnc2c(c(-c3ccccc3)c(-c3ccccc3)n2Cc2ccco2)c1=N` here?
A: The outcome was “inactive”.

Q: For `Cc1cc(C(=O)c2ccc3ccccc3c2)c(C)o1`, which outcome is on record?
A: The outcome was “inactive”.

Q: For `C=CCc1c(C)nc(C)nc1N/N=C/c1ccc(N(C)C)cc1`, which outcome is on record?
A: Its outcome is “inactive”.

Q: With `Cc1cc(N2CCOCC2)nc(N)n1` as the compound, how does the outcome read?
A: Its outcome is “inactive”.

Q: Which outcome does the source give for `COc1ccccc1NCC(=O)N1CCN(S(=O)(=O)c2ccccc2)CC1` here?
A: Its outcome is “inactive”.

Q: With `Cc1ccc(NC(=O)C(C)Sc2nnc(C)n2C2CC2)cc1S(=O)(=O)N1CCOCC1` (configuration not stated) as the compound, how does the outcome read?
A: The outcome was “inactive”.

Q: With `CNc1nc(N)c([N+](=O)[O-])c(Nc2cccc(F)c2)n1` as the compound, how does the outcome read?
A: Its outcome is “inactive”.

Q: Which outcome does the source give for `Cc1cccc(CNc2ccc(S(=O)(=O)N3CCCCC3)cc2)c1` here?
A: Its outcome is “inactive”.

Q: For `O=C(N/N=C/c1cccnc1)c1ccccc1NS(=O)(=O)c1cccs1`, which outcome is on record?
A: The outcome was “inactive”.

Q: With `O=C(c1cccc(Cl)c1)c1nn(-c2ccccc2)c(=O)cc1C(F)(F)F` as the compound, how does the outcome read?
A: Its outcome is “inactive”.

Q: For `O=[N+]([O-])/C=C/c1cn(Cc2ccc(F)cc2)c2ccccc12`, which outcome is on record?
A: Its outcome is “inactive”.

Q: Which outcome does the source give for `Cc1csc2nc(NC(=O)c3ccccc3)sc(=O)c12` here?
A: The outcome was “inactive”.

Q: Which outcome does the source give for `CCOc1ccc(N(C)S(=O)(=O)c2ccc(C)c(C(=O)OCC(=O)c3c[nH]c4ccccc34)c2)cc1` here?
A: The outcome was “inactive”.

Q: With `Cc1cc(C)c(OCC(O)CNC(C)(C)C)c(C)c1` (configuration not stated) as the compound, how does the outcome read?
A: Its outcome is “inactive”.

Q: With `OC(CNC1CCCCC1)COCCOc1ccc(Br)cc1` (configuration not stated) as the compound, how does the outcome read?
A: Its outcome is “inactive”.

Q: With `CC(C)(C)OC(=O)N1CCC(CNC(=O)c2cccs2)CC1` as the compound, how does the outcome read?
A: The outcome was “inactive”.

Q: For `COc1ccc(-c2ccnc(SCC(=O)N3CCN(c4ccccc4)CC3)n2)cc1`, which outcome is on record?
A: The outcome was “inactive”.

Q: With `O=C(NCc1nc2ccccc2[nH]1)C1=C[C@@H](C2CCCCC2)C[C@@H](OCc2ccc(CO)cc2)O1` as the compound, how does the outcome read?
A: The outcome was “inactive”.

Q: Which outcome does the source give for `CCOC(=O)C1=C(CCc2ccccc2)NC(=O)NC1c1ccc2ccccc2c1` (configuration not stated) here?
A: Its outcome is “inactive”.

Q: With `CCCOC(=O)/C(C(N)=NCc1ccccc1)=C(\O)OCCC` as the compound, how does the outcome read?
A: The outcome was “inactive”.

Q: With `c1cc(-c2noc(CC3CCCCC3)n2)ccn1` as the compound, how does the outcome read?
A: Its outcome is “inactive”.

Q: Which outcome does the source give for `COc1ccccc1/C=N/OCc1cc(C(C)=O)ccc1OC` here?
A: The outcome was “inactive”.

Q: For `CCCC(=O)N(CCN(C(=O)CCC)c1ccccc1)c1ccccc1`, which outcome is on record?
A: The outcome was “inactive”.

Q: Which outcome does the source give for `NC(=O)c1ccccc1OC1CCC1` here?
A: The outcome was “inactive”.

Q: Which outcome does the source give for `CN(C)c1ccc(/C=C(\C#N)C(=O)OCC(=O)N(C)C2CCS(=O)(=O)C2)cc1` (configuration not stated) here?
A: Its outcome is “inactive”.

Q: Which outcome does the source give for `COc1ccc(/C=C/C(=O)c2ccncc2)c2ccccc12` here?
A: The outcome was “inactive”.

Q: Which outcome does the source give for `COc1cc(CNCCO)cc(Cl)c1OCc1ccc(Cl)cc1Cl` here?
A: Its outcome is “inactive”.

Q: Which outcome does the source give for `Cc1ccc(NC(=O)NCC2CCN(Cc3cccc(Cl)c3)CC2)cc1Cl` here?
A: The outcome was “inactive”.

Q: Which outcome does the source give for `CCc1ccc(-n2c(C)cc(/C=N/NC(=O)c3ccncc3)c2C)cc1` here?
A: Its outcome is “inactive”.

Q: With `Cc1cc(C)nc(-n2nc(C)cc2Nc2ccccc2)n1` as the compound, how does the outcome read?
A: The outcome was “inactive”.

Q: For `CC1=CC(C)(C)N(C(=O)CSc2nnc(-c3ccc(C)cc3)o2)c2ccc(C)cc21`, which outcome is on record?
A: Its outcome is “inactive”.

Q: Which outcome does the source give for `CCOC(=O)C(=Cc1ccc(Br)cc1)C(=O)OCC` here?
A: Its outcome is “inactive”.

Q: For `O=[N+]([O-])c1ccc(N2CCN(CCOc3nonc3-c3ccccc3)CC2)c(Cl)c1`, which outcome is on record?
A: The outcome was “inactive”.

Q: With `Cc1ccccc1OC1C(=O)N(Cc2ccc3c(c2)OCO3)C1c1sccc1C` (configuration not stated) as the compound, how does the outcome read?
A: The outcome was “inactive”.

Q: For `CC(Sc1nnc2c(n1)[nH]c1ccccc12)C(=O)N(C)C1CCCCC1` (configuration not stated), which outcome is on record?
A: The outcome was “inactive”.

Q: With `CCCC1(c2ccccc2)NC(=O)N(CC(=O)Nc2cc(C)ccc2OC)C1=O` (configuration not stated) as the compound, how does the outcome read?
A: The outcome was “inactive”.

Q: Which outcome does the source give for `O=[N+]([O-])c1ccc(-n2cnc3ccccc32)c([N+](=O)[O-])c1` here?
A: Its outcome is “inactive”.

Q: For `CCS(=O)(=O)c1ncc(Cl)c(C(=O)Nc2ccccc2OC)n1`, which outcome is on record?
A: The outcome was “inactive”.

Q: For `Cc1ccc(OCc2cc(C(=O)N(C)Cc3cc(C4CC4)n[nH]3)no2)cc1C`, which outcome is on record?
A: The outcome was “inactive”.

Q: For `COCCCNC(=S)N/N=C/c1cccc(OC)c1O`, which outcome is on record?
A: Its outcome is “inactive”.

Q: With `O=C(Nc1ccc(F)cc1F)N1CCCN(CCOc2ccccc2)CC1` as the compound, how does the outcome read?
A: Its outcome is “inactive”.

Q: Which outcome does the source give for `CC(=O)Nc1ccc(S(=O)(=O)N2c3ccccc3NC(=O)CC2C)c(Cl)c1` (configuration not stated) here?
A: The outcome was “inactive”.

Q: With `Cc1cccc(NC(=O)Cn2c(/C=C/c3ccccc3)nc3ccccc32)c1` as the compound, how does the outcome read?
A: Its outcome is “inactive”.

Q: For `O=C(Oc1cccc2cccnc12)c1cccc(N2C(=O)C3C4CCC(C4)C3C2=O)c1` (configuration not stated), which outcome is on record?
A: The outcome was “inactive”.

Q: Which outcome does the source give for `O=c1c(Cl)c(Cl)cnn1Cc1ccc(F)cc1` here?
A: The outcome was “inactive”.

Q: Which outcome does the source give for `O=C(Cn1ncc(Cl)c(Cl)c1=O)c1ccc2c(c1)OCCO2` here?
A: The outcome was “inactive”.

Q: For `Cc1ccc2ccc3ccc(C)nc3c2n1`, which outcome is on record?
A: Its outcome is “inactive”.

Q: Which outcome does the source give for `CCOCCCNC(=O)c1c[nH]c2cc(OC)ccc2c1=O` here?
A: Its outcome is “inactive”.

Q: For `COc1ccc(C(=O)CSc2n[nH]c(=O)n2Cc2ccco2)cc1`, which outcome is on record?
A: The outcome was “inactive”.

Q: For `CCOc1ccc(OCC)c(S(=O)(=O)NCCOC23CC4CC(CC(C4)C2)C3)c1`, which outcome is on record?
A: Its outcome is “inactive”.

Q: For `C=CCN(CC=C)CC(O)Cn1c2ccccc2c2ccccc21` (configuration not stated), which outcome is on record?
A: Its outcome is “inactive”.

Q: For `O=C(NCc1ccccn1)c1cc(-c2ccc(Cl)cc2)oc1C(F)(F)F`, which outcome is on record?
A: Its outcome is “inactive”.

Q: With `CCN(CC(=O)Nc1ccc(NC(C)=O)cc1)C(=O)CCCOc1ccc(C(C)(C)C)cc1` as the compound, how does the outcome read?
A: The outcome was “inactive”.

Q: For `CC(=O)Oc1ccc(N(C(C)=O)S(=O)(=O)c2cccs2)c2ccccc12`, which outcome is on record?
A: The outcome was “inactive”.

Q: With `Cc1ccc(O)c(CNc2cccc3cccnc23)c1` as the compound, how does the outcome read?
A: The outcome was “inactive”.

Q: Which outcome does the source give for `Cc1nc(C(F)(F)F)c(C(=O)N/N=C(\N)c2ccccn2)s1` here?
A: The outcome was “inactive”.

Q: With `COc1ccc(/C=C/C(=O)NC(=S)Nc2ccccc2C(=O)NC2CCCCC2)cc1` as the compound, how does the outcome read?
A: Its outcome is “inactive”.

Q: With `O=C1CSC(c2ccccc2F)N1` (configuration not stated) as the compound, how does the outcome read?
A: Its outcome is “inactive”.

Q: With `CC(=O)c1c(C)[nH]c(C(=O)CN2CCN(S(=O)(=O)c3ccccc3)CC2)c1C` as the compound, how does the outcome read?
A: Its outcome is “inactive”.

Q: For `CCOc1ccc(-n2c(=O)[nH]cc(C(=O)Nc3ccc(OC)c(OC)c3)c2=O)cc1`, which outcome is on record?
A: Its outcome is “inactive”.

Q: With `CCCOc1ccc(C(=O)C(CN2CCOCC2)c2ccccc2)cc1` (configuration not stated) as the compound, how does the outcome read?
A: Its outcome is “inactive”.

Q: For `CC(NC(=O)C1CCC(C(=O)NC(C)c2ccccc2)CC1)c1ccccc1` (configuration not stated), which outcome is on record?
A: Its outcome is “inactive”.

Q: With `CC(=O)c1ccccc1OCCOCCOc1ccccc1C(C)=O` as the compound, how does the outcome read?
A: The outcome was “inactive”.

Q: Which outcome does the source give for `Cc1cc(C)c2c(C)[nH]nc2n1` here?
A: Its outcome is “inactive”.

Q: For `O=C(c1ccccc1)C(CCC(CN1CCOCC1)C(=O)c1ccccc1)CN1CCOCC1` (configuration not stated), which outcome is on record?
A: Its outcome is “inactive”.

Q: Which outcome does the source give for `CC(=O)SC1CC(=O)N(c2c(C)cccc2C)C1=O` (configuration not stated) here?
A: The outcome was “inactive”.

Q: Which outcome does the source give for `COc1ccccc1/C=N\Nc1cc(C)nc(-n2nc(C)cc2C)n1` here?
A: The outcome was “inactive”.

Q: For `O=C(Nc1ccc(Nc2ccncc2)cc1)c1ccc(Nc2ccnc3ccc([N+](=O)[O-])cc23)cc1[N+](=O)[O-]`, which outcome is on record?
A: Its outcome is “inactive”.

Q: With `O=c1c(Cl)c2oc3ccccc3nc-2c2ccccc12` as the compound, how does the outcome read?
A: Its outcome is “inactive”.

Q: With `CCN(CC)c1ccc(N=C2C(=O)Nc3ccccc32)cc1` as the compound, how does the outcome read?
A: The outcome was “inactive”.

Q: With `O=C1CSC(c2cccnc2)N1CC1CC1` (configuration not stated) as the compound, how does the outcome read?
A: Its outcome is “inactive”.

Q: For `Cc1ccccc1NC(=S)Nc1cccc2cnccc12`, which outcome is on record?
A: Its outcome is “inactive”.

Q: With `COc1ncnc(OC)c1S(=O)(=O)Nc1ccc(C(F)(F)F)cc1` as the compound, how does the outcome read?
A: Its outcome is “inactive”.

Q: For `Cc1ccccc1Cn1ccc(=NCc2ccccc2)cc1`, which outcome is on record?
A: Its outcome is “inactive”.

Q: For `Cc1ccc(S(=O)(=O)N2CCCCC2c2cccnc2)c(C)c1C` (configuration not stated), which outcome is on record?
A: Its outcome is “inactive”.

Q: Which outcome does the source give for `Cc1ccc(Oc2nc(-c3ccccn3)nc3ccccc23)cc1` here?
A: The outcome was “inactive”.

Q: Which outcome does the source give for `Nc1ccc(N2CCCCC2)cc1N1CCCCC1` here?
A: Its outcome is “inactive”.

Q: Which outcome does the source give for `CC(=O)Oc1c(Cl)cc(N(C(C)=O)S(=O)(=O)c2ccccc2)c2ccccc12` here?
A: Its outcome is “inactive”.

Q: Which outcome does the source give for `O=C(COC(=O)Cn1cnc2ccccc2c1=O)Nc1ccc2c(c1)OCO2` here?
A: Its outcome is “inactive”.

Q: Which outcome does the source give for `CC(C)OCCCNC(=S)N1CCC(C(=O)c2ccc(Cl)cc2)CC1` here?
A: The outcome was “inactive”.

Q: With `CC(C)(C)n1[nH]c2c3c(ccc2c1=O)C(=O)c1ccccc1C3=O` as the compound, how does the outcome read?
A: Its outcome is “inactive”.

Q: With `CCCCC[n+]1ccn(C2=C([O-])c3ccccc3C(=O)/C2=N\S(=O)(=O)c2ccccc2)c1` as the compound, how does the outcome read?
A: Its outcome is “inactive”.

Q: With `CCCCN(C)CCNC(=O)c1cc2c(-c3ccccc3F)nn(C)c2s1` as the compound, how does the outcome read?
A: Its outcome is “inactive”.

Q: With `CC(C(c1cccs1)c1c(N)n(C)c(=O)n(C)c1=O)[N+](=O)[O-]` (configuration not stated) as the compound, how does the outcome read?
A: Its outcome is “inactive”.
